Compounds without any hit were thinned out: in the full panel of roughly 83,000, 20% have a hit.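 Negative percent growth values reflect cell death: -40 means 40% of the cells present at the start died, and -100 means all died.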 Values without a mark were called inactive. Active and inactive are the calls of the source. Rule for the calls: active = growth percent below 10; inactive = the rest.
Legend:
Test in all cases: NCI-60 one-dose screen, 48 h (100 = growth as untreated, 0 = no growth, -100 = all killed)
Conditions in all cases: 10 µM unless noted
BT-549 breast = system: BT-549 breast
MDA-MB-435 melanoma = system: MDA-MB-435 melanoma
SW-620 colon = system: SW-620 colon
MCF7 breast = system: MCF7 breast
HCT-116 colon = system: HCT-116 colon
HCC-2998 colon = system: HCC-2998 colon
KM12 colon = system: KM12 colon

| Compound | growth (BT-549 breast) | growth (MDA-MB-435 melanoma) | growth (SW-620 colon) | growth (MCF7 breast) | growth (HCT-116 colon) | growth (HCC-2998 colon) | growth (KM12 colon) |
| --- | --- | --- | --- | --- | --- | --- | --- |
| COc1cc(C2NC(c3ccc(Cl)cc3)C(C)C(=NC(=O)c3cnccn3)C2C)cc(OC)c1OC (centres undefined) | 102% | 108% | 114% | 93.1% | 78.9% | 129% | 90.7% |
| COc1ccc(C(=O)/C=C/c2c(Cl)nc3c(c(C)nn3-c3ccccc3)c2-c2ccc(Br)cc2)cc1 | 97.5% | 107% | 110% | 96.7% | 102% | 114% | 109% |
| c1coc([C@@H]2C[C@@H]3Cc4ccc5ccccc5c4N2O3)c1 | 105% | 103% | 103% | 84.6% | 99.2% | 107% | 107% |
| CC(=O)n1c2ccccc2c2ccccc21 | 119% | 106% | 106% | 104% | 102% | 96.1% | 114% |
| COC(=O)[C@]1(C(C)C)N[C@H](c2cn(-c3ccccc3)nc2-c2ccccc2)[C@@H]2C(=O)N(c3ccc(Cl)cc3)C(=O)[C@@H]21 | 86.7% | 105% | 99.4% | 96.6% | 89.8% | 109% | 95.3% |
| COc1cc(OC)c2sc(-c3ccc(-n4cncc4-c4ccc(N)cc4)cc3)nc2c1 | 82.4% | 62.9% | 91.2% | 63.4% | 70.2% | 96.2% | 64.1% |
| COc1ccc(-c2cc(C(=O)Nc3nc4cc(C)c(C)cc4s3)nc3cc(-c4ccccc4)nn23)cc1OC | 122% | 96.8% | 47.3% | 99% | 108% | 99.7% | 112% |
| C=CCCCCCCCCC(=O)[O][Sn]([CH2]CCC)([CH2]CCC)[CH2]CCC | -99.2% (active) | -86% (active) | -81.7% (active) | -66.4% (active) | -95.8% (active) | -97.9% (active) | -92.6% (active) |
| COc1ccc(-c2nc3sccn3c2-c2ccnc(S(C)(=O)=O)n2)cc1 | 122% | 82.7% | 91.1% | 46.2% | 79.6% | -55% (active) | 75% |
| Cc1c(C(N)=O)sc2c1c(=O)n(Cc1ccccc1)c1nnc(SCC(=O)Nc3ccc(Cl)cc3)n21 | 67.7% | 40.7% | 35.6% | 31.6% | 2.83% (active) | 18.1% | 55.3% |
| Oc1[nH]c2ccc(Cl)cc2c1/C=c1/ccc2c(c1)N=C(c1ccc(C(F)(F)F)cc1)N=2 | 88.4% | 42.7% | 84.3% | 27.6% | 50.1% | 61.5% | 45.4% |
| Cc1cc(C)n2nc(SCC(=O)Nc3sc4c(c3C(N)=O)CCC4)nc2n1 | 99.6% | 108% | 100% | 107% | 97.2% | 118% | 114% |
| Clc1ccc(-n2cnc3c(Cl)ncnc32)cc1Cl | 90.3% | 99.3% | 78.6% | 89.8% | 61.1% | -75% (active) | 95% |
| Cc1nn(-c2ccc(Cl)cc2)c2nc3c(nc12)C(=O)c1ccccc1-3 | 82% | 67.5% | 83.4% | 49.1% | 39.9% | 52.5% | 78.8% |
| CCCC[N+](CCCC)=c1ccc2nc3c(C)cc(N(CC)CC)cc3sc-2c1 | 2.12% (active) | -88.1% (active) | -71.9% (active) | -50% (active) | -24.7% (active) | 24.4% | 0.608% (active) |
| Nc1nc(SCC2(CCl)COC2)c2[nH]cnc2n1 | 91.2% | 107% | 99.8% | 86.4% | 105% | 97.7% | 108% |
| CC/C(=C\c1ccc(N(C)C)cc1)c1ccncc1 | 65.8% | -6.41% (active) | 19.9% | 28.8% | 22.2% | 66.6% | 20.4% |
| Fc1ccc(-c2nnc(-c3c(-c4ccc(F)cc4)nc4ncccn34)o2)cc1 | 99.9% | 97% | 108% | 92.4% | 94.5% | 111% | 103% |
| O=C1NCN(CCO)CN1 | 75.9% | 97.1% | 102% | 94.1% | 106% | 100% | 108% |
| CC(C)[O-].CC(C)[O-].CN(CCN(C)Cc1cc(F)cc(F)c1[O-])Cc1cc(F)cc(F)c1[O-].[Ti+4] | -1.16% (active) | -24.5% (active) | 0.502% (active) | -42.2% (active) | -0.794% (active) | 57% | -30.7% (active) |
| Nc1nc(SCc2ccccc2Cl)c(-c2ccccc2)c(SCc2ccccc2Cl)n1 | 113% | 88.8% | 77.3% | 78% | 82.2% | 99% | 85.7% |
| N#Cc1cnc2cc(OC[C@H](O)CO)c(NC(=O)CC3CSSC3)cc2c1Nc1ccc(OCc2cccc(F)c2)c(Cl)c1 | -62.2% (active) | -82.7% (active) | -70.8% (active) | -69.2% (active) | -42.8% (active) | -81.9% (active) | -81.8% (active) |
| COc1ccc(-c2cc(Cc3cccs3)c(=O)n(Cn3ccc4ccccc43)n2)cc1 | 116% | 90.8% | 114% | 95.2% | 106% | 107% | 110% |
| COc1ccc(C(=O)COc2cccc(/C=C3\Oc4ccc5ccccc5c4C3=O)c2)cc1 | -96.9% (active) | 94.7% | 19% | 10.1% | 29% | 60% | 97.9% |

| Compound | growth (BT-549 breast) | growth (MDA-MB-435 melanoma) | growth (SW-620 colon) | growth (MCF7 breast) | growth (HCT-116 colon) | growth (HCC-2998 colon) | growth (KM12 colon) |
| --- | --- | --- | --- | --- | --- | --- | --- |
| O=C1NCN(c2ccccc2)C12CCN(CCCC(c1ccc(F)cc1)c1ccc(F)cc1)CC2 | 61.6% | 47.7% | 77% | 37.8% | 30.1% | 15.9% | 76.3% |
| CCOC(=O)c1c(NC(=O)C2CCCCC2C(=O)O)sc2c1CCCC2 (centres undefined) | 102% | 97.4% | 101% | 98.1% | 109% | 110% | 109% |
| O=C(CN1CCCCC1)Sc1nnc2sc3ccccc3n12 | 104% | 111% | 101% | 92.9% | 95.3% | 116% | 104% |
| N=C(N)/N=C(\CCc1nc2ccccc2[nH]1)c1nc2ccccc2[nH]1 | 104% | 109% | 104% | 86.3% | 102% | 100% | 103% |
| CCOC(=O)c1c2c(c(C)n1Cc1ccccc1)-c1nc(N)ncc1CC2 | 162% | 136% | 104% | 106% | 90.7% | 97.4% | 100% |
| CCC(C)CC(C)C(=O)c1c(O)ccn(OC)c1=O (centres undefined) | 78.1% | 73.6% | 61.8% | 74.3% | 47.6% | 95.7% | 102% |
| c1cncc(CNc2ccccc2-c2nnc(Nc3ccc4c(c3)OCO4)o2)c1 | 39.2% | -28% (active) | 30.6% | 9.29% (active) | 8.54% (active) | 20.1% | 3.86% (active) |
| CC12CCC3C(CCC4CC(=O)/C(=C\O)CC43C)C1CCC(=O)O2 (centres undefined) | 112% | 110% | 110% | 102% | 100% | 101% | 115% |
| O=C(NN(C(=O)c1ccccc1)c1cccs1)c1ccccc1 | 98% | 124% | 104% | 110% | 93.7% | 103% | 117% |
| COc1cc2c(c(OC)c1OC)-c1ccc(NN(C(=O)c3ccccc3)C(=O)c3ccccc3)c(=O)cc1[C@@H](NC(C)=O)CC2 (tested in a mixture with another compound) | 37.3% | -68.8% (active) | 17.1% | 24% | 12.1% | 6.05% (active) | 9.8% (active) |
| O=C(Nc1cccc2ccccc12)c1cc2c(cc1Br)OCO2 | 61% | 111% | 100% | 79.9% | 236% | 97.3% | 103% |
| ClC1C2CC(c3ccccc32)C1Cl (centres undefined) | 102% | 120% | 110% | 103% | 105% | 110% | 116% |
| O=C1OC(c2ccc(-c3ccccc3)cc2)=C/C1=C/c1cccs1 | 92% | 99% | 105% | 41.6% | 93.3% | 112% | 88.1% |
| Oc1ccc(Cc2ccc(O)c(C3CC(c4ccc(Cl)cc4)=NN3)c2)cc1C1CC(c2ccc(Cl)cc2)=NN1 (centres undefined) | 36.2% | 3.35% (active) | 13.6% | 17.5% | 1.4% (active) | 11.3% | 12% |
| NNC(=O)NO | 99% | 108% | 103% | 94% | 101% | 99.9% | 98.2% |
| CCN(CC)CCNc1ccc(Cl)cc1Cl | 106% | 111% | 104% | 107% | 96.8% | 97.4% | 110% |
| O=C1C(=O)c2ccc(Br)cc2-c2cc(Br)ccc21 | 63% | 20.5% | -1.44% (active) | 0.468% (active) | -71.9% (active) | 87% | 73.1% |
| C[N+]1(CCc2ccccc2)CCC(CCC2CC[N+](C)(CCc3ccccc3)CC2)CC1 (centres undefined) | 106% | 104% | 98.8% | 98.6% | 95.1% | 101% | 111% |
| S=c1[nH]nc2sc3ccccc3n12 | 116% | 118% | 105% | 98.4% | 102% | 109% | 115% |
| COc1ccc(-c2nn(-c3ccccc3)cc2/C=C2\SC(=S)N(CCc3ccc(O)cc3)C2=O)cc1 | 103% | 84.4% | 87.6% | 70.5% | 90.2% | 107% | 81.5% |
| O=C1c2nsnc2C(=O)c2c(F)c(F)c(F)c(F)c21 | -96.7% (active) | -67.9% (active) | -57.3% (active) | -45.1% (active) | -93.1% (active) | -22.4% (active) | -44% (active) |
| NC(N)=NC(N)=NCCCc1ccccc1 | 49.5% [100 µM] | 60.5% [100 µM] | 77.8% [100 µM] | 59.2% [100 µM] | 50.6% [100 µM] | 68.5% [100 µM] | 78.1% [100 µM] |
| O=C(C(Br)Br)C(Br)C(Br)c1ccccc1 (centres undefined) | 95.8% | 82.3% | -46.9% (active) | 69.7% | 24.7% | 112% | 102% |
